Tests used:
Format in all cases: functional
[1] = target: Solute carrier family 2, facilitated glucose transporter member 1 (Homo sapiens) (UniProt P11166); assay: ST_JUDE_LEISH: Cytotoxicity at 2uM final concentration against transgenic Leishmania Mexicana promastigotes LmGLUT1 that are glucose transport deficient and complemented with the human glucose transporter GLUT1. Activity is measured by DNA content using SYBR green in vitro
[2] = target: Hexose transporter 1 (Plasmodium falciparum) (UniProt O97467); assay: ST_JUDE_LEISH: Cytotoxicity at 2uM final concentration against transgenic Leishmania Mexicana promastigotes LmPfHT that are glucose transport deficient and complemented with the Plasmodium falciparum hexose transporter. Activity is measured by DNA content using SYBR green in vitro
[3] = target: Glucose transporter (Leishmania mexicana) (UniProt O61059); assay: ST_JUDE_LEISH: Cytotoxicity at 2uM final concentration against transgenic Leishmania Mexicana promastigotes LmGT2 that are glucose transport deficient and complemented with the L. Mexicana glucose transporter 2. Activity is measured by DNA content using SYBR green in vitro

Chain of Solute carrier family 2, facilitated glucose transporter member 1 (Homo sapiens) (P11166 whole entry): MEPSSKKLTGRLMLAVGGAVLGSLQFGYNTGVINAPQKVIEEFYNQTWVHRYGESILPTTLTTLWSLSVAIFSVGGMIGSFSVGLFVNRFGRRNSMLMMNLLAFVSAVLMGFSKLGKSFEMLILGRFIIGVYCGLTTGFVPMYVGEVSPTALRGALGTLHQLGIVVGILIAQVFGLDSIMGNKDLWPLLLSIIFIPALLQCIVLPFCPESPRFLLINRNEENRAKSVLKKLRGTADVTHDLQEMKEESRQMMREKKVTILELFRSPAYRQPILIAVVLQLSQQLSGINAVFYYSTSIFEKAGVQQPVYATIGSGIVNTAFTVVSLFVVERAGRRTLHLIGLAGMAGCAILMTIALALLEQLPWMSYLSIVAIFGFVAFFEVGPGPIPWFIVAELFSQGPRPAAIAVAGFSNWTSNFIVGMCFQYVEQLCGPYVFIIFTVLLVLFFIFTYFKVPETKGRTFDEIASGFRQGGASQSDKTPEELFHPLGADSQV

Compound | inhibition [1] [%] | inhibition [2] [%] | inhibition [3] [%]
CCCc1ccc(Cc2cnc3nc(N)nc(N)c3c2C)cc1 | 39.1 | 53.8 | 40
Clc1ccccc1CCNCC1CCN(CC2CCCCC2)CC1 | 4.24 | 5.3 | 1.76
Cc1cc(N2CCN(C3CCCCC3)CC2)nc2cccc(O)c12 | -1.8 | -0.66 | 0.33
COc1ccc(CCNCC(O)c2cccc(Br)c2)c(Cl)c1OC (centres undefined) | -3.38 | -1.73 | -3.62
O=C(NCCN1CCCC1)c1cc(-c2ccc(Cl)c(O)c2)c(-c2ccncc2)o1 | 2.96 | 4.79 | 0.49
CN1CCN(c2nsc3ccc(-c4ccc(NC(=O)Nc5cc(C(F)(F)F)ccc5F)cc4)cc23)CC1 | 5.16 | 1.74 | 2.12
O=C(/C=C/c1ccc(Cl)c(Cl)c1)NCCCCCN1CCC(NC(=O)Nc2cc(Cl)cc(Cl)c2)CC1 | 8.59 | 9.64 | 9.93
Cc1ccc2[nH]c(C)cc(=NN=Cc3ccccc3F)c2c1 | 13.5 | 12.6 | 8.78
CCC(C)Oc1ccc2nc(N)nc(N)c2c1Cl (centres undefined) | 41.2 | 55.9 | 30
CCN(CC)CC(O)Cc1c2ccc([N+](=O)[O-])cc2nc2cc(OC)c(OC)cc12 (centres undefined) | 0.42 | 1.89 | -1.11
CCN1CCN(c2cc(C)c3cc(NC(=O)c4cccc(C(F)(F)F)c4)ccc3n2)CC1 | 3.14 | 3.29 | 1.11
Cc1cc(Nc2nc(NCc3cccnc3)nc3ccccc23)n[nH]1 | 8.58 | 10.4 | 10
CCN(CC)CCN(Cc1ccc(-c2ccc(C(F)(F)F)cc2)cc1)C(=O)Cn1c(SCc2ccc(F)cc2)cc(=O)c2ccccc21 | 1.74 | -0.14 | 1.57
Cc1nc(-c2cccc(NC(C)C(=O)Nc3cc(C(F)(F)F)ccc3N3CCOCC3)c2)cs1 (centres undefined) | 0.08 | 0.47 | 0.96
CCCCCCCN1CCC(NC(=O)Nc2ccnc3ccc(OC)cc23)C(C(=O)OCC)C1 (centres undefined) | -2.21 | 0 | -2.59
Cc1ccc2nc3c(cc(C(=O)NCc4ccccc4)c(=N)n3CCCn3ccnc3)c(=O)n2c1 | 10.5 | 12.5 | 12.2
CCCCNS(=O)(=O)c1ccc(NC(=O)c2cc([N+](=O)[O-])ccc2Cl)cc1 | 2.21 | 0.49 | -1.07

Compound | inhibition [1] [%] | inhibition [2] [%] | inhibition [3] [%]
FC(F)(F)c1ccc2[nH]ccc(=NN=Cc3cccc(Cl)c3)c2c1 | 1.05 | -0.16 | -3.89
Nc1c(-c2ccc(C(=O)NCCNCc3ccccc3)cc2)cnn1-c1ccc(C(F)(F)F)cc1 | 3.28 | 2.76 | -0.31
O=C(/C=C/c1ccc(Cl)c(Cl)c1)NCCCCCN1CCC(NC(=O)NC2CCCCCC2)CC1 | -0.58 | 1.53 | 0
CC(=O)Nc1ccc(CN2CCN(C(c3ccc(F)cc3)c3ccc(F)cc3)CC2)cc1 | 5.18 | 3.45 | 2.11
CCCC(CCC)n1ccc2c3c(N)nc(N)nc3ccc21 | 59.8 | 70.1 | 44.5
CN1CCc2ccc(NC(=O)Nc3cccc([N+](=O)[O-])c3)cc2C1 | 1.58 | 0.7 | 1.63
Nc1nnc(-c2ccc(Cl)c(Br)c2)c(N)n1 | -0.74 | 1.8 | 4.94
CN1CCC(N2CCN(Cc3ccc(-c4ccc(-c5nc6cc(F)ccc6[nH]5)s4)cc3)CC2)CC1 | 2.75 | 2.55 | -0.25
CC1(C)CCC(C)(C)c2c1ccc(C1CCN(CCCCNC(=O)c3ccc(-c4ccc(C#N)cc4)cc3)CC1)c2OCC(N)=O | 3.73 | 4.26 | 4.33
O=S1(=O)NCc2ccc(Nc3nccc(Nc4ccc5c(cnn5Cc5ccccc5)c4)n3)cc21 | -0.8 | 6.35 | -1.65
c1cncc(CCNCc2ccc(-c3ccc(CNC4Cc5ccccc5C4)cc3)cc2)c1 | 5.14 | 3.57 | 3.87
CN(C)Cc1cccc(-c2ccc(NC(=O)c3ccc4c(=O)n(CC5CCCO5)cnc4c3)cc2)c1 (centres undefined) | 38.5 | 22.4 | 14.5
CC(C)N1CCN(C(CN2CCN(CCCOc3ccc(-c4ccccc4)cc3)CC2)c2ccc(F)cc2)CC1 (centres undefined) | 60.6 | 32 | 103
CC(C)(C)NS(=O)(=O)c1cc(C(=O)N2CCC(CCN3CCC(O)(c4cccc(C(F)(F)F)c4)CC3)(c3cccc(F)c3)CC2)c(Cl)cc1F | 1.73 | 1.52 | -0.37
Ic1cc(CNC2CCCCC2)ccc1OCc1cccc(COc2ccc(CNC3CCCCC3)cc2I)c1 | 4.09 | 3.76 | 2.65
Cc1nc(C)c(CC(=O)Nc2ccc(-c3cccc(-c4nc5cccc(C)c5[nH]4)c3)cc2)s1 | 2.82 | 2.89 | 4.14

Reference: ChEMBL document CHEMBL3433997, “St. Jude Leishmania screening dataset” (2016)
